Data from PubChem BioAssay.
Several values for one entry are separate records, joined by “and”; a condition that tells them apart may be missing. Identical values can stand only once. Records with an inconclusive call do not appear. Activity calls are given as the source filed them.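 Rule for the calls, unless noted: active = compounds whose cell count with miR-34 switched on is under 0.7 times the count with it off; inactive = the rest.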

Experiments:
[1] = P. berghei load reduction in hepatocytes – cell-based, HepG2, luciferase luminescence, HepG2 viability, primary screen (AID 624349; in the data active = parasite load remaining mostly below about 12%, no sharp cut-off; inactive = mostly above about 10%;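 note: 100% = mean of DMSO negative control wells on the same plate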); conditions: P. berghei liver stage in HepG2, luciferase luminescence, concentration not given here; parasite load remaining: stronger effect = lower value; viability: measured here: HepG2 viability without parasites
[2] = Wnt pathway potentiators raising nuclear beta-catenin – imaging, WNT3A-conditioned medium, mouse C2C12, NPC library, primary screen (AID 1117326; in the data active = nuclear beta-catenin stimulation mostly above about 4.2%, no sharp cut-off; inactive = mostly below about 10%); conditions: stronger effect = higher value
[3] = stimulators of insulin release from INS-1E, primary screen, cell-based, 5 mM glucose, NPC library (AID 1117329;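 active = compound raises insulin release from rat beta cells at 5 mM glucose, no numeric limit stated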); conditions: rat INS-1E insulin secretion, at 10 µM, stronger effect = higher value
[4] = growth inhibition of GSK3B-pretreated HCT116 cells – cell-based, CellTiter-Glo, 0.2 to 20 µM (AID 1117336;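 active = compounds lowering colon cancer cell viability after pretreatment blocking the GSK3B kinase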); conditions: HCT116 viability after GSK3B inhibitor, at 20 µM, stronger effect = higher value
[5] = inhibition of endothelial tube formation, primary screen, imaging, VEGF stimulated, CD31 staining, tube area, NPC library (AID 1117340;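 active = compound that reduces growth-factor-driven endothelial tube area in a mixed cell culture, no cutoff stated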); conditions: VEGF-stimulated ADSC/ECFC co-culture, at 10 µM, stronger effect = higher value
[6] = GLP1 release stimulators, primary, NCI-H716, NPC library (AID 1117341;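 active = compound raises GLP1 secretion from the human gut endocrine cells, with no numeric limit stated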); conditions: NCI-H716 cells, at 10 µM, stronger effect = higher value
[7] = HCT116 colon cancer cell growth inhibition, primary screen, CellTiter-Glo luminescence, NPC library (AID 1117342;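 active = compounds that lower survival of HCT116 colon cancer cells in the luminescence readout, no numeric limit stated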); conditions: at 20 µM (top of the series)
[8] = reduced SW480 viability measured with CellTiter-Glo, NPC library, primary (AID 1117343;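 active = compounds that lower viability of the colon cancer cells in the luminescence readout, with no numeric limit stated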); conditions: CellTiter-Glo luminescence; at 20 µM (top of the series) unless noted
[9] = NPC library primary testing for decreased DLD-1 cell viability via CellTiter-Glo (AID 1117346;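 active = compounds that lower survival of DLD-1 colon cancer cells in the luminescence readout, no cutoff given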); conditions: DLD-1 viability, CellTiter-Glo luminescence; at 20 µM (top of the series)
[10] = viability loss with induced miR-34 in A549 – imaging, A549 dox-inducible miR-34, nuclei and caspase counts, primary screen (AID 1347080); conditions: A549 miR-34 inducible, Hoechst nuclei count, 48 h
[11] = MELAS cybrid and Rieske KO viability enhancers – cell-based, MELAS cybrids, Rieske KO mouse fibroblasts, CellTiter-Glo, primary screen (AID 1508586;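 active = mean z-score across replicates of 1.96 or higher in either the MELAS or the Rieske mutant cell line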;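 note: z relative to plate mean and SD of compound and empty wells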); conditions: low glucose
[12] = galactose survival enhancers in mitochondrial complex I cybrids – cell-based, galactose medium, ATP luminescence, primary screen (AID 1645843;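 active = z-score of at least 1.8 in each of two replicates, scored against plate mean and spread of sample wells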;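 note: positive z means more ATP and so rescue of galactose-driven cybrid death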); conditions: complex I mutant cybrid cells, 72 h, stronger effect = higher value
[13] = compounds altering viability of human ES cells (AID 493140; call rule not given here;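 note: cells exposed to compounds for four days before counting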); conditions: human embryonic stem cell survival screen; stronger effect = higher value
[14] = target: NAD(+) hydrolase SARM1 (Homo sapiens) (UniProt Q6SZW1); assay: blocking NAD cleavage by SARM1 SAM-TIR – cell lysate, NAD-Glo luminescence (AID 1508614;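 active = compound whose remaining NAD level is above about 45 nM, limit read from the data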;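 note: higher remaining NAD means stronger inhibition of SARM1 NADase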); conditions: SAM-TIR HEK293T lysate NADase, at 1 µM, stronger effect = higher value
[15] = target: Mitogen-activated protein kinase 7 (Homo sapiens) (UniProt Q13164); assay: Gal4-ERK5 driven luciferase induction – cell-based, HTS, primary screen (AID 1508626;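 active = luciferase signal above three times the same-plate solvent-only control wells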;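 note: luciferase driven by Gal4-ERK5 fusion binding five Gal4 sites before minimal TATA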); conditions: HeLa Gal4-ERK5 transactivation, 18 h, at 5 µM, stronger effect = higher value
[16] = target: ATP-dependent translocase ABCB1 (Homo sapiens) (UniProt P08183); assay: P-glycoprotein substrate transport blockade – cell-based (AID 377; in the data active = fluorescence slope change above about 50%); conditions: MDR1-expressing cells, fluorescent substrate accumulation slope; stronger effect = higher value; concentration not given here
[17] = stronger effect = lower value, cell number ratio, induced over uninduced
[18] = measured here: relative caspase fold change +Dox/-Dox
[19] = measured here: total cells with miR-34 induction, stronger effect = lower value
[20] = measured here: total cells without miR-34 induction
[21] = MELAS cybrid survival, CellTiter-Glo 48 h, stronger effect = higher value
[22] = Rieske KO mouse fibroblast survival, CellTiter-Glo 72 h

Chain of NAD(+) hydrolase SARM1 (Homo sapiens) (Q6SZW1 whole entry, looked up, the tested form may be a part): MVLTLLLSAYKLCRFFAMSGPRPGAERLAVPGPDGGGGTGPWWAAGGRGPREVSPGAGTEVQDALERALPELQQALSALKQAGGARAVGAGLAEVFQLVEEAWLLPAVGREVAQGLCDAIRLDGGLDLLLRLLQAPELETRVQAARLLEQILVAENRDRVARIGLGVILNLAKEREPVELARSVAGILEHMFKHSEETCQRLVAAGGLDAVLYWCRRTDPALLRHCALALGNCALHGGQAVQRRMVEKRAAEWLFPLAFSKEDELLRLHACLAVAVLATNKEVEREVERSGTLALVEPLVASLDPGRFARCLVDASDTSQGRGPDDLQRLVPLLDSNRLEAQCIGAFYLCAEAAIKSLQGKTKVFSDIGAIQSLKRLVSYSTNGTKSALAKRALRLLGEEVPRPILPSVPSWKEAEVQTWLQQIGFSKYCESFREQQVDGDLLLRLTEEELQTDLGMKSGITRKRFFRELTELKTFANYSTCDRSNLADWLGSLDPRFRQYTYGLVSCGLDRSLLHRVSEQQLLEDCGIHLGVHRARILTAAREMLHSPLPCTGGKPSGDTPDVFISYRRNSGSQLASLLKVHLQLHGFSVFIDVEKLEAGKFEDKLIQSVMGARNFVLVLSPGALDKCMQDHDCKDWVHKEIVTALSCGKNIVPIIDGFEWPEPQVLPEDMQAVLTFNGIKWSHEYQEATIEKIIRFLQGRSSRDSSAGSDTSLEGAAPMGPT
Chain of Mitogen-activated protein kinase 7 (Homo sapiens) (Q13164 whole entry, looked up, the tested form may be a part): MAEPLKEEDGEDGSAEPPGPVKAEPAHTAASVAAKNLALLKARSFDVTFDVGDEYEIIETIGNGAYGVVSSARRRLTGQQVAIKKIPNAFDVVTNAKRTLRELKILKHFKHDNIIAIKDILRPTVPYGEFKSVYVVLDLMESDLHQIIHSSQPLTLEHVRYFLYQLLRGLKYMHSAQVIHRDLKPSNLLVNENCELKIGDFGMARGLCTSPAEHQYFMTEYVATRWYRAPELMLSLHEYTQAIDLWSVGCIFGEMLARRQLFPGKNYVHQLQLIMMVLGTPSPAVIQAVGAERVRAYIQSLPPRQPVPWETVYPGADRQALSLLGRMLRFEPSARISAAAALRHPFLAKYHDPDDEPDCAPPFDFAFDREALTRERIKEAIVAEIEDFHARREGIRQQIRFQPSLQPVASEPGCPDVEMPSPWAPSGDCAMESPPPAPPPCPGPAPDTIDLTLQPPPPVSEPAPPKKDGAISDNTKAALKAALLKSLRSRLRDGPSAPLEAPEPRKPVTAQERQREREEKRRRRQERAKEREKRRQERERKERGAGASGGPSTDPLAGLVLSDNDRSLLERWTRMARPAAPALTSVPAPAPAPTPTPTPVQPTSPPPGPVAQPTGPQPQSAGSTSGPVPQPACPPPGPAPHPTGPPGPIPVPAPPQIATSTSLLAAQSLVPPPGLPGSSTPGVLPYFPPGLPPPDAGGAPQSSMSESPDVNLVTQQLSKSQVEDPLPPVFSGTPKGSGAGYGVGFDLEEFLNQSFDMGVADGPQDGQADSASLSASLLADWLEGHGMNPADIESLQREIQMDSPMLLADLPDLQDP
Chain of ATP-dependent translocase ABCB1 (Homo sapiens) (P08183 whole entry, looked up): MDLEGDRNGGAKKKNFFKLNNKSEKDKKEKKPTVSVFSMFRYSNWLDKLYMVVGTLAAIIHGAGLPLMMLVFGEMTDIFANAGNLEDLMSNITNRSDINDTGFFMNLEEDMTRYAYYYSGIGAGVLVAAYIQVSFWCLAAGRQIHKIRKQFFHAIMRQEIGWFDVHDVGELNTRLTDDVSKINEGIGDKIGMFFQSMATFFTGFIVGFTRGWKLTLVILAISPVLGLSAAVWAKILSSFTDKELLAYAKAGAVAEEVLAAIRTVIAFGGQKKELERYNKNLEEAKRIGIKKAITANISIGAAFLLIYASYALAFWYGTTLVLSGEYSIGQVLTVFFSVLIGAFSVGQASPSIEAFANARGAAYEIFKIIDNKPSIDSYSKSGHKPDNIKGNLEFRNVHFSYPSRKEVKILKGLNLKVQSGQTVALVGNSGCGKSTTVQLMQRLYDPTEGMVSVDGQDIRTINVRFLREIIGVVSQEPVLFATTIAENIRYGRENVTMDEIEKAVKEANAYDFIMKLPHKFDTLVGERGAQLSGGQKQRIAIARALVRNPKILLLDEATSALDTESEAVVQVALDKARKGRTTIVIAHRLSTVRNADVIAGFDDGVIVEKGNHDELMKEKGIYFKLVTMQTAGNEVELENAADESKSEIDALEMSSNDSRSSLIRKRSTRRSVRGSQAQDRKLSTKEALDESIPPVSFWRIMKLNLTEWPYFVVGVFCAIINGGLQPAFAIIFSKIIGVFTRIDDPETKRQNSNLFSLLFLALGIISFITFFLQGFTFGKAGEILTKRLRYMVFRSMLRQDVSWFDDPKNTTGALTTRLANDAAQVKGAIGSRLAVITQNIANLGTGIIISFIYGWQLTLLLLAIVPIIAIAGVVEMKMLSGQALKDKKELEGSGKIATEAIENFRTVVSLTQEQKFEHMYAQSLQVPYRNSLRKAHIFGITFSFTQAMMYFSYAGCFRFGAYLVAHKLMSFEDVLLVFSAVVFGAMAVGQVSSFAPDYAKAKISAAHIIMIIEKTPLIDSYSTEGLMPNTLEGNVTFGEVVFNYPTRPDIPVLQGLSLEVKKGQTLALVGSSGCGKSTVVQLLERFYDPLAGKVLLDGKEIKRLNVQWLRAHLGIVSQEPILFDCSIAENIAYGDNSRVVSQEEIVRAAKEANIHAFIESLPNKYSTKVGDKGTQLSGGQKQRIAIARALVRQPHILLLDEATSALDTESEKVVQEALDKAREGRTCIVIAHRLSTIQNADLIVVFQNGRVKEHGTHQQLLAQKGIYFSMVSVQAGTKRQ

## CN(C)CCN1C(=O)c2ccccc2N(C)c2ccccc21
[1]
  parasite load remaining: 18.6% (inactive)
  viability: 64.5%
[2]; at 10 µM
  nuclear beta-catenin stimulation: 0.8% (inactive)
[2]; stimulation, at 2 µM
  nuclear beta-catenin stimulation: -0.9%
[3]
  insulin secretion stimulation: 14.4% (inactive)
[4]
  viability decrease: 8.2% (inactive)
[5]
  tube area decrease: 11.6% (inactive)
[6]
  GLP1 secretion stimulation: 4% (inactive)
[7]
  inhibition of viability: 0.3% (inactive)
[8]
  viability decrease (inhibition): 35.8% (inactive)
[9]
  viability decrease (inhibition): -35.8% (inactive)
[10]; [17]
  fold change: 0.889 (inactive)
[10]; [18]
  fold change: 1.32
[10]; [19]
  cell count: 10000
[10]; [20]
  cell count: 11300
[11]; [21]
  z-score: 0.44 (inactive) and -0.381 (inactive)
[11]; [22]
  z-score: 0.025 and -0.152
[12]
  z-score: 0.475 (inactive)

## O=S(=O)(O)Oc1ccc(C(c2ccc(OS(=O)(=O)O)cc2)c2ccccn2)cc1
[2]; at 10 µM
  nuclear beta-catenin stimulation: -1.8% (inactive)
[2]; stimulation, at 2 µM
  nuclear beta-catenin stimulation: 1.7%
[3]
  insulin secretion stimulation: -1.2% (inactive)
[4]
  viability decrease: -2.3% (inactive)
[5]
  tube area decrease: 11.8% (inactive)
[6]
  GLP1 secretion stimulation: 1.3% (inactive)
[7]
  inhibition of viability: -5.5% (inactive)
[8]
  viability decrease (inhibition): -2.2% (inactive)
[9]
  viability decrease (inhibition): -5.9% (active)
[10]; [17]
  fold change: 0.9 (inactive)
[10]; [18]
  fold change: 1.41
[10]; [19]
  cell count: 8720
[10]; [20]
  cell count: 9690
[11]; [21]
  z-score: -0.185 (inactive)
[11]; [22]
  z-score: -0.14

## COc1ccc(C=CC(=O)Nc2ccccc2C(=O)O)cc1OC
[2]; at 10 µM
  nuclear beta-catenin stimulation: -1.3% (inactive)
[2]; stimulation, at 2 µM
  nuclear beta-catenin stimulation: 2.1%
[3]
  insulin secretion stimulation: 0.9% (inactive)
[4]
  viability decrease: 4.3% (inactive)
[5]
  tube area decrease: -1.3% (inactive)
[6]
  GLP1 secretion stimulation: -5.7% (inactive)
[7]
  inhibition of viability: -5.8% (inactive)
[8]
  viability decrease (inhibition): 4.8% (inactive)
[9]
  viability decrease (inhibition): -29.2% (inactive)
[10]; [17]
  fold change: 0.906 (inactive) and 0.975 (inactive)
[10]; [18]
  fold change: 1.48 and 0.856
[10]; [19]
  cell count: 9440 and 8000
[10]; [20]
  cell count: 10400 and 8210
[11]; [21]
  z-score: -0.386 (inactive)
[11]; [22]
  z-score: 0.573
[12]
  z-score: 0.955 (inactive)

## C#C[C@]1(OC(C)=O)CC[C@H]2[C@@H]3CCC4=C[C@@H](OC(C)=O)CC[C@@H]4[C@H]3CC[C@@]21C
[13]
  survival: 3.67 (inactive)
[1]
  parasite load remaining: 82.1% (inactive)
  viability: 93.8%
[2]; at 10 µM
  nuclear beta-catenin stimulation: 4.6% (inactive)
[2]; stimulation, at 2 µM
  nuclear beta-catenin stimulation: 2.1%
[3]
  insulin secretion stimulation: 0.1% (inactive)
[4]
  viability decrease: -55.2% (inactive)
[5]
  tube area decrease: -2.9% (inactive)
[6]
  GLP1 secretion stimulation: -2.3% (inactive)
[7]
  inhibition of viability: 45% (inactive)
[8]
  viability decrease (inhibition): 80.6% (active)
[9]
  viability decrease (inhibition): 64.6% (active)
[10]; [17]
  fold change: 0.877 (inactive)
[10]; [18]
  fold change: 1.09
[10]; [19]
  cell count: 9000
[10]; [20]
  cell count: 10300
[11]; [21]
  z-score: -0.135 (inactive)
[11]; [22]
  z-score: 0.556
[14]
  remaining NAD: 10 nM (inactive)
[15]
  luciferase signal: 64 AU (inactive)

## C#CC1(O)CC[C@H]2[C@@H]3CCC4=CCCC[C@@H]4[C@H]3CC[C@@]21C (some centres undefined)
[16]
  fluorescence slope change: 88.5% (active)
[1]
  parasite load remaining: 25.2% (inactive) and 119% (inactive)
  viability: 48.4% and 91.7%
[2]; at 10 µM
  nuclear beta-catenin stimulation: 0.9% (inactive)
[2]; stimulation, at 2 µM
  nuclear beta-catenin stimulation: 0.1%
[3]
  insulin secretion stimulation: 16.9% (inactive)
[4]
  viability decrease: 110% (active)
[5]
  tube area decrease: 14.7% (inactive)
[6]
  GLP1 secretion stimulation: 20.3% (active)
[7]
  inhibition of viability: 113% (active)
[8]
  viability decrease (inhibition): 132% (active)
[9]
  viability decrease (inhibition): 102% (active)
[10]; [17]
  fold change: 0.949 (inactive)
[10]; [18]
  fold change: 1.31
[10]; [19]
  cell count: 8290
[10]; [20]
  cell count: 8740
[11]; [21]
  z-score: 0.595 (inactive)
[11]; [22]
  z-score: 0.485
[15]
  luciferase signal: 80 AU (inactive)

## CC(C)(CO)[C@@H](O)C(=O)NCCCO
[13]
  survival: 26.3 (inactive)
[1]
  parasite load remaining: 20.9% (inactive) and 97.7% (inactive) and 20.3% (inactive)
  viability: 47.1% and 90.5% and 98.9%
[2]; at 10 µM
  nuclear beta-catenin stimulation: 1.6% (inactive)
[2]; stimulation, at 2 µM
  nuclear beta-catenin stimulation: 1.3%
[3]
  insulin secretion stimulation: -2.9% (inactive)
[4]
  viability decrease: -4.45% (inactive)
[5]
  tube area decrease: 10.3% (inactive)
[6]
  GLP1 secretion stimulation: 3.1% (inactive)
[7]
  inhibition of viability: 4.3% (inactive)
[8]
  viability decrease (inhibition): 100% (active)
[9]
  viability decrease (inhibition): -5.1% (inactive)
[10]; [17]
  fold change: 0.883 (inactive) and 0.939 (inactive)
[10]; [18]
  fold change: 1.21 and 2.44
[10]; [19]
  cell count: 8270 and 12000
[10]; [20]
  cell count: 9370 and 12800
[11]; [21]
  z-score: 0.185 (inactive)
[11]; [22]
  z-score: 0.0963
[14]
  remaining NAD: 10 nM (inactive)

## C[C@H](NCCc1ccc(O)cc1)[C@H](O)c1ccc(O)cc1
[16]
  fluorescence slope change: 27.4% (inactive)
[13]
  survival: 5.58 (inactive)
[1]
  parasite load remaining: 80.4% (inactive) and 86.8% (inactive)
  viability: 111% and 73.3%
[2]; at 10 µM
  nuclear beta-catenin stimulation: -1.4% (inactive)
[2]; stimulation, at 2 µM
  nuclear beta-catenin stimulation: -0.2%
[3]
  insulin secretion stimulation: 4.3% (inactive)
[4]
  viability decrease: -8.6% (inactive)
[5]
  tube area decrease: 5.1% (inactive)
[6]
  GLP1 secretion stimulation: -4.3% (inactive)
[7]
  inhibition of viability: 4.7% (inactive)
[8]
  viability decrease (inhibition): 0.4% (inactive)
[9]
  viability decrease (inhibition): -16.7% (inactive)
[10]; [17]
  fold change: 0.881 (inactive) and 0.9 (inactive)
[10]; [18]
  fold change: 1.49 and 0.723
[10]; [19]
  cell count: 8830 and 9090
[10]; [20]
  cell count: 10000 and 10100
[11]; [21]
  z-score: -0.276 (inactive) and 0.441 (inactive)
[11]; [22]
  z-score: -0.155 and 0.32
[15]
  luciferase signal: 96 AU (inactive)

## Cc1ccc(Nc2c(F)cccc2Cl)c(CC(=O)O)c1
[2]; at 10 µM
  nuclear beta-catenin stimulation: 1% (inactive)
[2]; stimulation, at 2 µM
  nuclear beta-catenin stimulation: 3.4%
[3]
  insulin secretion stimulation: -0.3% (inactive)
[4]
  viability decrease: 0.4% (inactive)
[5]
  tube area decrease: -20.6% (active)
[6]
  GLP1 secretion stimulation: 3.1% (inactive)
[7]
  inhibition of viability: -25.8% (inactive)
[8]
  viability decrease (inhibition): -2.2% (inactive)
[9]
  viability decrease (inhibition): -9.1% (inactive)
[10]; [17]
  fold change: 0.931 (inactive)
[10]; [18]
  fold change: 0.932 and 0.672
[10]; [19]
  cell count: 8200 and 8630
[10]; [20]
  cell count: 8810 and 9270
[11]; [21]
  z-score: -0.194 (inactive)
[11]; [22]
  z-score: 0.00857
[14]
  remaining NAD: 10 nM (inactive)

## Cc1ccc(Cl)c(OCC(O)CNC(C)(C)C)c1 (centres undefined)
[2]; at 10 µM
  nuclear beta-catenin stimulation: 0.2% (inactive)
[2]; stimulation, at 2 µM
  nuclear beta-catenin stimulation: 0.1%
[3]
  insulin secretion stimulation: 1% (inactive)
[4]
  viability decrease: -43.6% (inactive)
[5]
  tube area decrease: -6.8% (inactive)
[6]
  GLP1 secretion stimulation: 0% (inactive)
[7]
  inhibition of viability: -1.43% (inactive)
[8]
  viability decrease (inhibition): -8.9% (inactive)
[9]
  viability decrease (inhibition): -15.9% (inactive)
[10]; [17]
  fold change: 0.861 (inactive)
[10]; [18]
  fold change: 0.19
[10]; [19]
  cell count: 8600
[10]; [20]
  cell count: 9990
[11]; [21]
  z-score: 0.548 (inactive)
[11]; [22]
  z-score: -0.195
[12]
  z-score: 0.405 (inactive)
